# From PubChem BioAssay
# Inconclusive results are not listed. For some assays here: Potency and affinity values are given separately. Activity calls are given as the source filed them. Unless noted, no rule for the calls is given here.
# Assays:
# [1] = antimalarial activity against Dd2 strain (AID 2302;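 active = growth inhibition above 50% at the single 2 µM test dose, taken to imply half-maximal potency below 2 µM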;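 also: 0% = DMSO untreated growth and 100% = chloroquine plus artemisinin killed control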); conditions: P. falciparum Dd2 in RBCs, LDH growth readout, 72 h; at 2 µM; stronger effect = higher value
# [2] = HepG2 cytotoxicity, primary screen, cytotoxicity control for P. falciparum antimalarial project, cell-based, ATP luminescence (AID 2303;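 active = inhibition above 50%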;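 also: 0% = DMSO wells and 100% = digitonin-killed cells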); conditions: HepG2 viability, 24-48 h, at 10 µM, stronger effect = higher value
# [3] = target: L-lactate dehydrogenase (Plasmodium falciparum (isolate CDC / Honduras)) (UniProt Q27743); test: PfLDH activity inhibition – cell lysate, 3D7 strain, counter-screen for P. falciparum growth inhibition project (AID 2304);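 also: 0% = vehicle and 100% = reference inhibitor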; conditions: P. falciparum 3D7 crude extract, LDH APAD/NBT absorbance; at 2 µM; stronger effect = higher value
# [4] = inhibition of 3D7 malaria parasite growth – strain 3D7 (AID 2306);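 also: 0% = DMSO wells and 100% = chloroquine plus artemisinin control wells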; conditions: P. falciparum 3D7 erythrocytic growth, LDH absorbance, 72 h; at 2 µM; stronger effect = higher value
# [5] = target: Plasmodium falciparum protein kinase 6 (PK6, PF3D7_1337100) (UniProt Q8IDW1); test: PfPK6 kinase inhibitors, biochemical, TCAMS library (AID 1159586); conditions: recombinant PfPK6, Kinase-Glo ATP depletion luminescence
# [6] = target: Protein kinase 7 (PK7), Plasmodium falciparum 3D7 (PF3D7_0213400) (UniProt Q7YTF7); test: inhibition of Plasmodium PK7 catalytic activity – biochemical, TCAMS antimalarial set, Kinase-Glo luminescence (AID 1159587); conditions: recombinant PfPK7, Kinase-Glo ATP depletion luminescence
# [7] = system: Aerobactin synthetase IucA (Klebsiella pneumoniae); test: IucA aerobactin synthetase inhibitors, biochemical, Tocris library, absorbance (AID 1345561); conditions: purified IucA enzyme assay, absorbance (OD) read-out; stronger effect = lower value;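 tested at 8 µM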;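 also: 100% = enzyme without compound and 0% = no enzyme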
# [8] = growth inhibition of DIPG glioma cells, dose response, cell-based, SU-DIPG-XVII, MIPE5.0, CellTiter-Glo, qHTS (AID 1347060; cut-off not given, nearly all actives have AC50 up to about 26 µM;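 also: cells exposed to compound for 48 hours before viability readout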); conditions: SU-DIPG-XVII viability, CellTiter-Glo ATP luminescence
# [9] = growth inhibition of DIPG glioma cells, dose response, cell-based, SU-DIPG-XIII, MIPE4.0, CellTiter-Glo, qHTS (AID 1347061; cut-off not given, nearly all actives have AC50 up to about 37 µM;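 also: cells exposed to compound for 48 hours before readout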); conditions: SU-DIPG-XIII viability, CellTiter-Glo ATP luminescence
# [10] = growth inhibition of DIPG glioma cells, dose response, cell-based, JHH-DIPG-1, MIPE4.0, CellTiter-Glo, qHTS (AID 1347062; cut-off not given, nearly all actives have AC50 up to about 27 µM;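 also: cells exposed to compound for two days before readout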); conditions: JHH-DIPG-1 viability, CellTiter-Glo ATP luminescence
# [11] = growth inhibition of DIPG glioma cells, dose response, cell-based, SU-DIPG-IV, MIPE4.0, CellTiter-Glo, qHTS (AID 1347063; cut-off not given, nearly all actives have AC50 up to about 30 µM;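 also: compound exposure lasted 48 hours before the viability readout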); conditions: SU-DIPG-IV viability, CellTiter-Glo ATP luminescence
# [12] = growth inhibition of DIPG glioma cells, dose response, cell-based, SU-DIPG-XIII, MIPE5.0, CellTiter-Glo, qHTS (AID 1347064; cut-off not given, nearly all actives have AC50 up to about 23 µM;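 also: cells exposed to compound for 48 hours before the viability read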); conditions: SU-DIPG-XIII viability, CellTiter-Glo ATP luminescence
# [13] = viability loss in pontine glioma line – cell-based, SU-DIPG-XXV, MIPE5.0, CellTiter-Glo, qHTS, dose response (AID 1347065; cut-off not given, nearly all actives have AC50 up to about 26 µM;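 also: cells exposed to compound for 48 hours before ATP readout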); conditions: CellTiter-Glo ATP luminescence
# [14] = SU-DIPG-VI glioma cell viability, MIPE4.0 library, CellTiter-Glo luminescence, qHTS (AID 1347066; cut-off not given, nearly all actives have AC50 up to about 30 µM;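 also: cells exposed to compound for 48 hours before readout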); conditions: CellTiter-Glo ATP luminescence
# [15] = JHH-DIPG-1 glioma cell viability, MIPE5.0 library, CellTiter-Glo luminescence, qHTS (AID 1347067; cut-off not given, nearly all actives have AC50 up to about 26 µM;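 also: cells exposed to compound for 48 hours before readout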); conditions: JHH-DIPG-1 glioma viability, CellTiter-Glo ATP luminescence
# [16] = SU-DIPG-XXV glioma cell viability, MIPE5.0 library, qHTS (AID 1347068; cut-off not given, nearly all actives have IC50 up to about 30 µM)
# [17] = sensitizers of A549 cells to miR-34 induction, primary screen, imaging, A549 dox-inducible miR-34, nuclei and caspase counts (AID 1347080;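 active = compounds whose cell count with miR-34 switched on is under 0.7 times the count with it off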); conditions: A549 miR-34 inducible, Hoechst nuclei count, 48 h
# [18] = modifiers of HSF1 nuclear foci, imaging, Selleck Cancer Library (AID 1347162; in the data active = plate-normalised HSF1 focus index below about 0.46); conditions: human cells, at 10 µM; SSMD: measured here: HSF1 foci SSMD mean; cell count: measured here: cell number; plate-normalised HSF1 focus index: stronger effect = lower value
# [19] = viability rescue of complex I mutant cybrids, primary screen, cell-based, galactose medium, ATP luminescence (AID 1645843;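 active = z-score of at least 1.8 in each of two replicates, scored against plate mean and spread of sample wells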;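 also: positive z means more ATP and so rescue of galactose-driven cybrid death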); conditions: complex I mutant cybrid cells, 72 h, stronger effect = higher value
# [20] = target: Calcium-dependent protein kinase 4 (Plasmodium falciparum (isolate 3D7)) (UniProt Q8IBS5); test: PfCDPK4 kinase inhibitors, biochemical, TCAMS library (AID 1159588; cut-off not given, nearly all actives have IC50 up to about 0.91 µM); conditions: recombinant PfCDPK4, Kinase-Glo ATP depletion luminescence
# Sequence of Calcium-dependent protein kinase 4 (Plasmodium falciparum (isolate 3D7)) (Q8IBS5 whole entry, looked up): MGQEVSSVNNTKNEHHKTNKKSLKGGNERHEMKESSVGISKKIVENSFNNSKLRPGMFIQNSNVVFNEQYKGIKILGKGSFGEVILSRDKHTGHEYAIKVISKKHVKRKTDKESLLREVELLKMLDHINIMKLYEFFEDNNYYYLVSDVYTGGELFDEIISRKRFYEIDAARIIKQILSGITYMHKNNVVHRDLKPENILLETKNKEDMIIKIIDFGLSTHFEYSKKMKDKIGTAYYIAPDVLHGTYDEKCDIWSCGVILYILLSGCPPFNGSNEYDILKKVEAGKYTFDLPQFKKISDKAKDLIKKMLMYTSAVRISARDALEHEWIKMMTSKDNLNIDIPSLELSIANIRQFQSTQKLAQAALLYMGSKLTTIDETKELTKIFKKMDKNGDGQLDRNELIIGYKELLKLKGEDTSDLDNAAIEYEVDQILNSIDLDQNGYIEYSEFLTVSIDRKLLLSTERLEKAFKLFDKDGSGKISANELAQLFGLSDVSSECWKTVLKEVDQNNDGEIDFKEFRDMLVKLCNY
# Sequence of L-lactate dehydrogenase (Plasmodium falciparum (isolate CDC / Honduras)) (Q27743 whole entry, looked up): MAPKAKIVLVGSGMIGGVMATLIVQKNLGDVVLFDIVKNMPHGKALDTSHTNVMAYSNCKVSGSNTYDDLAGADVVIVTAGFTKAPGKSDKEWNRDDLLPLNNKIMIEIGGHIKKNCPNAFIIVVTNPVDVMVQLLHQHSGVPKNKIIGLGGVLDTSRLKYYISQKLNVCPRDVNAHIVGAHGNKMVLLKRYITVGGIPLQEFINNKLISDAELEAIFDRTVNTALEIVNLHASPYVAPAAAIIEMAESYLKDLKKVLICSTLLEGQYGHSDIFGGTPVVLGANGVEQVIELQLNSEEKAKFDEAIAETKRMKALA
# Sequence of Protein kinase 7 (PK7), Plasmodium falciparum 3D7 (PF3D7_0213400) (Q7YTF7 1-343): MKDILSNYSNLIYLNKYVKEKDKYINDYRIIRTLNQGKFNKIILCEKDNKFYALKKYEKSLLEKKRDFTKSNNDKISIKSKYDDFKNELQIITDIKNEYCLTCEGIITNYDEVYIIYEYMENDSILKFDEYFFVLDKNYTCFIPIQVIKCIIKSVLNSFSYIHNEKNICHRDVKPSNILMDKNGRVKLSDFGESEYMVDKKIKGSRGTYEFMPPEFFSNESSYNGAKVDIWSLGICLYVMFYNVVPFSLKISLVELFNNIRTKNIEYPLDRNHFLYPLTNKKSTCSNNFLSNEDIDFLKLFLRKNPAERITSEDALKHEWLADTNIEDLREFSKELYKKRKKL
# Sequence of Plasmodium falciparum protein kinase 6 (PK6, PF3D7_1337100) (Q8IDW1 1-305): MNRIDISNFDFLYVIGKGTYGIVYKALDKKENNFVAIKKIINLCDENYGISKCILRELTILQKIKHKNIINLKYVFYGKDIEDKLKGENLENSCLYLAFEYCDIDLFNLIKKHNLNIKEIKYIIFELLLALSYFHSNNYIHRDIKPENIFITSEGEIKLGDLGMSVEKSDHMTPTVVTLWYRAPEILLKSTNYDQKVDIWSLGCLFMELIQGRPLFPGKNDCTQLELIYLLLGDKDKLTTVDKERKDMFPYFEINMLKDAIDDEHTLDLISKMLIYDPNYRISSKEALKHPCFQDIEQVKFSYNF
structure (smiles),measurement,setting,value
Cc1cccc(Nc2nc(NCCCCN)nc3cc[nH]c(=O)c23)c1,growth inhibition,[1],97% (active)
same,inhibition,[2],34% (inactive)
same,inhibition,[3],0% (inactive)
same,growth inhibition,[4],98% (active)
same,outcome,[5],inactive
same,outcome,[6],inactive
NS(=O)(=O)c1cccc(Nc2nc(N[C@@H]3CCNC3)nc3cc[nH]c(=O)c23)c1,growth inhibition,[1],98% (active)
same,inhibition,[2],7% (inactive)
same,inhibition,[3],0% (inactive)
same,growth inhibition,[4],99% (active)
same,outcome,[5],inactive
same,outcome,[6],inactive
COCCOc1ccc(Nc2nccc(-c3c(-c4cccc(NC(=O)c5c(F)cccc5F)c4)nn4ccccc34)n2)cc1Cl,growth inhibition,[1],97% (active)
same,inhibition,[2],53% (active)
same,inhibition,[3],4% (inactive)
same,growth inhibition,[4],99% (active)
same,outcome,[5],inactive
same,outcome,[6],inactive
Cc1[nH]c(/C=C2\C(=O)Nc3ccc(S(=O)(=O)Cc4c(Cl)cccc4Cl)cc32)c(C)c1C(=O)N1CCC[C@@H]1CN1CCCC1,growth inhibition,[1],92% (active)
same,inhibition,[2],33% (inactive)
same,inhibition,[3],-1% (inactive)
same,growth inhibition,[4],85% (active)
same,outcome,[5],inactive
same,outcome,[6],inactive
same,remaining activity,[7],123% (inactive)
same,AC50,[8],9.34 µM (active)
same,outcome,[9],inactive
same,AC50,[10],26.4 µM (active)
same,AC50,[11],23.5 µM (active)
same,AC50,[12],9.34 µM (active)
same,AC50,[13],8.33 µM (active)
same,AC50,[14],8.33 µM (active)
same,AC50,[15],5.9 µM (active)
same,outcome,[16],inactive
same,fold change,"[17]; stronger effect = lower value, cell number ratio, induced over uninduced",1.1 (inactive)
same,fold change,[17]; measured here: relative caspase fold change +Dox/-Dox,1.29
same,cell count,"[17]; measured here: total cells with miR-34 induction, stronger effect = lower value",5950
same,cell count,[17]; measured here: total cells without miR-34 induction,5410
same,SSMD,[18],0.661
same,cell count,[18],7510
same,plate-normalised HSF1 focus index,[18],1.05 (inactive)
same,z-score,[19],-0.7 (inactive)
NCCCNc1nc(Nc2cccc(C(N)=O)c2)c2c(=O)[nH]ccc2n1,growth inhibition,[1],49% (inactive)
same,inhibition,[2],9% (inactive)
same,inhibition,[3],-3% (inactive)
same,growth inhibition,[4],99% (active)
same,outcome,[5],inactive
same,outcome,[6],inactive
CCn1c(-c2nonc2N)nc2c(-c3cccc(NC(=O)Nc4ccccc4OC)c3)ncc(OCCCN)c21,growth inhibition,[1],58% (active)
same,inhibition,[2],84% (active)
same,inhibition,[3],-2% (inactive)
same,growth inhibition,[4],92% (active)
same,outcome,[5],inactive
same,outcome,[6],inactive
CCNC(=O)Nc1ccc(-c2cnc(N)c(-c3nc4ccc(OC)cc4[nH]3)c2)cc1,growth inhibition,[1],43% (inactive)
same,inhibition,[2],51% (active)
same,inhibition,[3],1% (inactive)
same,growth inhibition,[4],100% (active)
same,outcome,[5],inactive
same,outcome,[6],inactive
same,outcome,[20],inactive
CN1CCN(c2ccc(Nc3nccc(-c4c(-c5cccc(NC(=O)c6c(F)cccc6F)c5)nn5ccccc45)n3)cc2)CC1,growth inhibition,[1],98% (active)
same,inhibition,[2],86% (active)
same,inhibition,[3],-3% (inactive)
same,growth inhibition,[4],98% (active)
same,outcome,[5],inactive
same,outcome,[6],inactive
CCn1c(-c2nonc2N)nc2c(-c3cccc(NC(=O)Nc4cccc(C#N)c4)c3)ncc(OCCCN)c21,growth inhibition,[1],80% (active)
same,inhibition,[2],37% (inactive)
same,inhibition,[3],0% (inactive)
same,growth inhibition,[4],92% (active)
same,outcome,[5],inactive
same,outcome,[6],inactive
CCn1c(-c2nonc2N)nc2c(-c3cccc(NC(=O)Nc4ccc5c(c4)CCC5)c3)ncc(OCCCN)c21,growth inhibition,[1],94% (active)
same,inhibition,[2],26% (inactive)
same,inhibition,[3],-2% (inactive)
same,growth inhibition,[4],99% (active)
same,outcome,[5],inactive
same,outcome,[6],inactive
CN1CCN(Cc2cccc(Nc3nccc(Nc4ccc(Oc5ccccc5)cc4)n3)c2)CC1,growth inhibition,[1],80% (active)
same,inhibition,[2],30% (inactive)
same,inhibition,[3],2% (inactive)
same,growth inhibition,[4],97% (active)
same,outcome,[5],inactive
same,outcome,[6],inactive
same,outcome,[20],inactive
N#CCc1ccc(Nc2nccc(Nc3ccc(Oc4ccccc4)cc3)n2)cc1,growth inhibition,[1],47% (inactive)
same,inhibition,[2],-1% (inactive)
same,inhibition,[3],6% (inactive)
same,growth inhibition,[4],98% (active)
same,outcome,[5],inactive
same,outcome,[6],inactive
same,outcome,[20],inactive
CCn1c(-c2nonc2N)nc2c(-c3cccc(NC(=O)NC45CC6CC(CC(C6)C4)C5)c3)ncc(OCCCN)c21,growth inhibition,[1],63% (active)
same,inhibition,[2],100% (active)
same,inhibition,[3],-2% (inactive)
same,growth inhibition,[4],94% (active)
same,outcome,[5],inactive
same,outcome,[6],inactive
CC(C)(CN)c1cc(-c2ccc(Cl)c(O)c2)c(-c2ccncc2)o1,growth inhibition,[1],97% (active)
same,inhibition,[2],44% (inactive)
same,inhibition,[3],7% (inactive)
same,growth inhibition,[4],92% (active)
same,outcome,[5],inactive
same,outcome,[6],inactive
COCCNCc1cccc(-c2ccc3c(Nc4cc(O)c(Cl)cc4F)ccnc3c2)c1,growth inhibition,[1],79% (active)
same,inhibition,[2],-3% (inactive)
same,inhibition,[3],7% (inactive)
same,growth inhibition,[4],101% (active)
same,outcome,[5],inactive
same,outcome,[6],inactive
same,outcome,[20],inactive
CCn1c(-c2nonc2N)nc2c(-c3cccc(NC(=O)Nc4cccc(C(F)(F)F)c4)c3)ncc(OCCCN)c21,growth inhibition,[1],70% (active)
same,inhibition,[2],21% (inactive)
same,inhibition,[3],2% (inactive)
same,growth inhibition,[4],95% (active)
same,outcome,[5],inactive
same,outcome,[6],inactive
CS(=O)(=O)Nc1cccc(-c2cnc3[nH]cc(-c4cccc(CN)c4)c3c2)c1,growth inhibition,[1],82% (active)
same,inhibition,[2],25% (inactive)
same,inhibition,[3],-2% (inactive)
same,growth inhibition,[4],96% (active)
same,outcome,[5],inactive
same,outcome,[6],inactive
same,outcome,[20],inactive
CN1CCN(Cc2ccc(-c3ccc4c(Nc5cc(O)c(Cl)cc5F)ccnc4c3)o2)CC1,growth inhibition,[1],99% (active)
same,inhibition,[2],2% (inactive)
same,inhibition,[3],-4% (inactive)
same,growth inhibition,[4],100% (active)
same,outcome,[5],inactive
same,outcome,[6],inactive
same,outcome,[20],inactive
COc1cccc(Nc2nccc(-c3c(-c4cccc(NC(=O)c5c(F)cccc5F)c4)nn4ccccc34)n2)c1,growth inhibition,[1],98% (active)
same,inhibition,[2],35% (inactive)
same,inhibition,[3],-2% (inactive)
same,growth inhibition,[4],98% (active)
same,outcome,[5],inactive
same,outcome,[6],inactive
same,outcome,[20],inactive
O=C(NC1CC1)c1ccc(Nc2nccc(-c3c(-c4cccc(NC(=O)c5c(F)cccc5F)c4)nn4ccccc34)n2)cc1,growth inhibition,[1],96% (active)
same,inhibition,[2],84% (active)
same,inhibition,[3],-1% (inactive)
same,growth inhibition,[4],94% (active)
same,outcome,[5],inactive
same,outcome,[6],inactive
same,outcome,[20],inactive
